MKP-1 inh = MKP-1 phosphatase inhibitors, primary screen, biochemical, in vitro | recombinant MKP-1, OMFP hydrolysis fluorescence | inhibition, %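 (compounds tested at a single concentration somewhere between 10 and 100 µM)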 | hit rate 0.15% among 65,000;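 active = inhibition above about 50%, limit read from the data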;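 also: 0% = DMSO max control wells and 100% = wells with enzyme stopped by NaOH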
Target sequence (P28562 whole entry, looked up): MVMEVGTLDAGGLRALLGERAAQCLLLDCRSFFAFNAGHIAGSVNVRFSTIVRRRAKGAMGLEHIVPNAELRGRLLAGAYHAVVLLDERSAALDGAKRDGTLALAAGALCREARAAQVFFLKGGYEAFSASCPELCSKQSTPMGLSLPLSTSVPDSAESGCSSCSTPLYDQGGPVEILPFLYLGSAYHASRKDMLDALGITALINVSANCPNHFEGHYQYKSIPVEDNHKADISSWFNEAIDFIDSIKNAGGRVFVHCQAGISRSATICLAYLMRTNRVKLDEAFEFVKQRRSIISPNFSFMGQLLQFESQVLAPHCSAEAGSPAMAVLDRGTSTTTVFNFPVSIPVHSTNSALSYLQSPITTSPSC
TNAP act mid DEA = human TNAP enzyme activators, primary screen, biochemical, luminescent, intermediate phosphate acceptor level; Alkaline phosphatase, tissue-nonspecific isozyme (Homo sapiens), P05186; purified TNAP, CDP-star luminescence, 100 mM DEA, 30 min; hits give high values; scale: 0 levamisole-inhibited, 1 vehicle-only enzyme; activation factor at 20 µM; 64,000 tested, under 10 active; AID 813, 2007;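 active = activation factor of at least 2 at 20 µM, relative to controls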
Cdc25B inh = inhibitors of Cdc25B phosphatase catalytic domain, primary screen, biochemical, OMFP fluorescence | M-phase inducer phosphatase 2 (Homo sapiens), P30305 | recombinant Cdc25B, OMFP fluorescence Ex485/Em525 | inhibition, %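 (compounds tested at 10 µM final in the well)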 | hit rate 0.1% among 65,000; in the data active = inhibition above about 50%
HePTP inhibitor = inhibitors of human HePTP phosphatase, primary screen, biochemical, absorbance, leukemia target; AID 521, 2006; inhibition, % at 20 µM; recombinant HePTP phosphatase activity, OD absorbance; hit rate 0.64% among 110,000; in the data active = inhibition above about 50%;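 also: plate controls were vehicle for no effect and reference inhibitor for full effect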
Hsp90 inh = tumor Hsp90 inhibitors, primary screen, cell lysate, fluorescence polarization, NCI-N417 lysate. hit rate 0.35% among 64,000. Heat shock protein HSP 90-alpha (Homo sapiens), P07900. Cy3B-geldanamycin FP displacement. inhibition, % at 30 µM;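 active = inhibition above 50%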;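 also: 0% = tracer plus lysate wells and 100% = tracer alone without lysate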
PLAP activator = PLAP enzyme activators, biochemical, luminescence, HTS; Alkaline phosphatase, placental type (Homo sapiens), P05187; purified PLAP enzyme, luminescent substrate read-out; hits give high values; activation fold at 20 µM; hit rate 1.2% among 96,000; in the data active = activation fold above about 2
* = called active by the depositor; . = not tested or not shown. An excerpt weighted towards active compounds, which were near 1.5% of everything screened.

SMILES	MKP-1 inh	TNAP act mid DEA	Cdc25B inh	HePTP inhibitor	Hsp90 inh	PLAP activator
Cc1nn(Cc2cccc(C(=O)N3N=C(C(F)F)CC3(O)C(F)F)c2)c(C)c1[N+](=O)[O-] (centres undefined)	.	.	.	.	.	1.5
Cc1ccccc1CN(c1ccc(C(=O)Nc2ccccc2C(=O)N2CCCC2)cc1)S(C)(=O)=O	.	.	.	.	.	2*
COc1cccc(/C=N\NC(=O)C2C(=O)NCC2c2ccccc2)c1O (centres undefined)	.	.	.	.	.	2.5*
CCN(CC)c1ccc(C(=O)N2CCN(c3ccccc3OC)CC2)cc1	.	.	.	13	.	.
CC(/C=N\NC(=O)Cn1nnc2ccccc21)=C/c1ccc(C(C)C)cc1	.	.	.	-3	.	.
O=C(Nc1ccc2nc(-c3ccccn3)[nH]c2c1)C1CCCCC1	.	.	.	.	.	2.3*
O=C1CSC2(C(=O)N3CCCc4cccc2c43)N1c1cccc(C(F)(F)F)c1 (centres undefined)	.	.	.	.	.	1.1
CC(O)CNc1nc2ccccc2n1-c1ncnc2sc3c(c12)CCC3 (centres undefined)	-2	1.5	-8	6	-1	2.7*
CC(=O)/C=C/c1ccc(-c2cc(Cl)ccc2Cl)o1	.	.	.	-10	.	.
O=C1NC(=O)N(c2ccccc2)C(=O)/C1=C\c1cccc(Br)c1	.	.	.	-1	.	.
CC(NC(=O)c1ccccc1)c1ccc(Cl)c(Cl)c1 (centres undefined)	.	.	.	-32	.	.
COc1ccc(OC)c2c1C(=O)c1ccccc1C2=O	.	.	.	2	.	0.7
O=C(Nc1nc2n(n1)C(c1ccccc1)C=C(c1ccccc1)N2)c1ccco1 (centres undefined)	33	1	2	5	-12	2.9*
CCS(=O)(=O)NCc1ccc2[nH]c3c(c2c1)CCCC3	10	0.9	11	-8	71*	1.4
Cc1ccc(C)n1-c1ccc(O)c(C(=O)O)c1	.	.	.	104*	.	.
Cc1ccc2oc(-c3ccccc3)nc2c1	.	.	.	.	.	0.9
O=C(Cc1ccc(Cl)cc1)Nc1ccc(N2CCN(C(=O)c3ccco3)CC2)c(Cl)c1	33	0.9	4	1	-1	2.4*
Clc1cccc(/C=N\Nc2nccs2)c1	.	.	.	.	.	2.1*
CCOc1ccc(S(=O)(=O)NCc2ccc(F)cc2)c2cccnc12	-3	1	-10	4	1	1
COc1ccc(/C=C2\C(=O)N(c3ccc(F)cc3)N=C2C)cc1	.	.	.	-11	.	.
COc1cc([N+](=O)[O-])cc(/C=N/NC(=O)COc2c(Br)cc(Br)cc2Br)c1O	.	.	.	79*	.	.
COc1ccc(N(CC(=O)Nc2ccc(C)c(C)c2)S(=O)(=O)c2c(C)n[nH]c2C)cc1	7	1.1	2	3	0	2.1*
C=CCc1cccc2cc(C(=O)Nc3ccc(OCC)cc3)c(=O)oc12	.	.	.	9	.	.
Cc1nc2c(C)cccn2c1/C(O)=C1\C(=O)C(=O)N(CCN(C)C)C1c1ccncc1 (centres undefined)	-10	0.8	56*	-7	-4	1.1
COC(=O)c1cccc(-c2ccc(/C=C3\C(=O)N(c4ccc(S(N)(=O)=O)cc4)N=C3C)o2)c1	.	.	.	8	.	.
SMILES	MKP-1 inh	TNAP act mid DEA	Cdc25B inh	HePTP inhibitor	Hsp90 inh	PLAP activator
Cc1cc(C)n(C(=O)Nc2ccccc2)n1	.	.	.	6	.	.
CC1=C(C#N)c2nc(N)c(C#N)c(C)c2/C1=C/c1ccc(-c2ccc(C(=O)O)c(Cl)c2)o1	.	.	.	102*	.	.
c1ccc(OCCSc2ncnc3nc[nH]c23)cc1	9	0.9	-8	8	2	.
CCCCn1c(CN(Cc2ccccc2)Cc2ccccc2)nc2c1c(=O)n(C)c(=O)n2C	42	.	-2	.	3	.
CCn1c(CNC(=O)COc2ccc(C(C)C)cc2)nnc1SCC(=O)Nc1ccccc1F	.	.	.	.	.	2*
O=C(COc1ccc2c3c(c(=O)oc2c1)CCCC3)OCc1ccccc1	.	.	.	6	.	.
Cn1cccc1Cc1nnc(SCC(=O)Nc2ccc(F)cc2)n1CCc1ccccc1	14	1	-12	2	-6	1.6
Cc1ccccc1OCC(O)Cn1c(NCCN(C)C)nc2c1c(=O)n(C)c(=O)n2C (centres undefined)	3	0.9	0	10	92*	1.4
O=C1N/C(=N/N=C/c2ccccc2)SC1Cc1cc(Cl)ccc1Cl (centres undefined)	.	.	.	7	.	.
COc1ccc(C2C=C(c3ccccc3)Nc3nc(CCCO)nn32)cc1 (centres undefined)	24	0.8	5	8	-2	1.2
COC(=O)C1=CN(CC2CCCO2)C=C(C(=O)OC)C1c1ccccc1C(F)(F)F (centres undefined)	.	.	.	.	.	1.1
COc1ccc(NC(=S)NNC(=O)Cn2nc([N+](=O)[O-])cc2C)cc1	.	.	.	.	.	2.2*
O=[N+]([O-])c1ccccc1/C=N/N1CCN(Cc2ccc(Cl)cc2)CC1	.	.	.	0	.	.
O=C(NC(=S)Nc1ccccc1)c1ccccc1	.	.	.	-6	.	.
CC1=C(C(=O)OCC(C)C)C(c2ccsc2)NC(=O)N1 (centres undefined)	.	.	.	.	.	1.2
COc1cc(C(=O)NCc2ccccc2F)cc(OC)c1OC	.	.	.	6	.	.
CC1(C)Cc2cc3c(=O)n(-c4ccccc4)c(=S)[nH]c3nc2CO1	.	.	.	2	.	.
COc1cccc(N=Nc2c(=O)[nH]n3c(=O)cc(C)[nH]c23)c1	.	.	.	.	.	2*
CCc1ccccc1NC(=O)C1CC(=O)N(c2ccc(Br)cc2)C1 (centres undefined)	.	.	.	0	.	.
O=C(Nc1nccs1)c1sc2ccccc2c1Cl	.	.	.	82*	.	1
O=C(Nc1ccc(N2CCN(C(=O)c3ccco3)CC2)c(Cl)c1)c1cccs1	22	0.9	-7	-8	-1	0.9
C#Cc1c(C)n(-c2ccccc2)c2c(=O)n(Cc3ccccc3)cnc12	.	.	.	-17	.	.
COc1cc(C(c2c(C)[nH][nH]c2=O)c2c(C)[nH][nH]c2=O)ccc1OC(=O)c1ccccc1Cl	.	.	.	-3	.	.
CCOC(=O)C1=NN(C(=O)c2cccc([N+](=O)[O-])c2)C(O)(c2ccc(Cl)cc2)C1 (centres undefined)	.	.	.	104*	.	.
O=C(CN1CCCC1)Nc1c2c(nc3ccccc13)N(Cc1ccccc1)CC2	.	.	.	.	.	2*
SMILES	MKP-1 inh	TNAP act mid DEA	Cdc25B inh	HePTP inhibitor	Hsp90 inh	PLAP activator
Cc1ccc(S(=O)(=O)N(C)CCCC(=O)N2CCOCC2)cc1	8	0.9	-9	3	0	1
CCC(=O)N1CCNC(=O)C1CC(=O)Nc1ccc(C)c(Cl)c1 (centres undefined)	8	0.9	-5	-7	-4	1.1
Cc1n[nH]c(C)c1S(=O)(=O)N(CC(=O)NC1CCCC1)c1ccc(C(C)C)cc1	-4	1	-9	5	-2	2.3*
C(=C\CSc1ncn[nH]1)/CSc1ncn[nH]1	6	1.3	5	-9	-1	2.7*
O=C(/C=C/c1ccc(-c2cc(Cl)ccc2Cl)o1)c1ccco1	.	.	.	60*	.	.
O=C(O)c1cc(-c2ccccc2)on1	.	.	.	.	.	0.9
Cc1cc2nc(-c3cccnc3SCC(=O)NCc3ccco3)[nH]c2cc1C	29	0.9	29	0	-9	.
O=C(NCc1ccccc1)c1n[nH]nc1-c1ccccc1O	-1	1	-14	2	2	2.9*

Screening data as filed in PubChem BioAssay.
